# Bioassay records deposited in PubChem BioAssay by National Center for Advancing Translational Sciences (NCATS).
# In the library only some 7.3% were active in any assay of this set; here they are far more common.
# Tau fibril FP – blocks human tau fibril formation measured by polarization. P10636. K18 P301L tau heparin fibrillization, Alexa594 FP, 6 h. Potency, µM (doses to about 57.7 µM), for inactives: at the highest dose activity, negative = inhibition, hits mostly inhibitors. actives 0.39% (n = 280,000); also: nearly all actives have a fitted effect of over 55% in size
# Target sequence (P10636 561-689 P618L limits assumed): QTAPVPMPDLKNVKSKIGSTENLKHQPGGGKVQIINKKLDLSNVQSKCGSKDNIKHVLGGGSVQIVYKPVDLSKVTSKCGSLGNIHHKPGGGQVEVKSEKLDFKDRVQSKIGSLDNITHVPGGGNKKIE
#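 Human K18 P301L fragment (15 uM unlabeled plus 0.24 uM Alexa 594-labeled) in 100 mM sodium acetate pH 7 with compound, aggregation induced by 20 uM heparin for 6 hr at 37 C. ThT (30 uM) added for 1 hr, then Alexa 594 FP read.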
# Gal4-VP16 FLuc – counter-screen for ROR gamma inhibitors: Gal4-VP16 reporter; Drosophila S2 Gal4-VP16 UAS-luciferase, luminescence, 20 h; Potency, µM (titrated, usually from 53.6 µM), inactives show at the top dose activity, negative = inhibition, actives largely listed as inhibitors; actives 3.5% (n = 310,000);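 also: Gal4-VP16 expression switched on by copper sulfate through the metallothionein promoter; nearly all actives have a fitted effect of over 50% in size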
# Tau fluor counter – counter-screen for tau fibril formation inhibitors | tau K18 P301L Alexa594 fluorescence, heparin fibrillization | Potency, µM (series often up to 57.7 µM), without a hit: at the highest dose activity change, negative = decrease | actives 0.93% (n = 280,000); also: nearly all actives have a fitted effect of over 55% in size
#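 Human K18 P301L tau (15 uM unlabeled plus 0.24 uM Alexa 594-labeled, final) in 100 mM sodium acetate pH 7 was mixed with compound and 20 uM heparin and incubated 6 hr at 37 C.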
# RORgamma inh – inhibitors of mouse ROR gamma transcriptional activity. Potency, µM (highest dose often 53.6 µM), for inactives: at the top dose activity change, negative = inhibition, hits mostly inhibitors. P51450. actives 5.4% (n = 310,000). Drosophila S2 Gal4-RORgamma UAS-luciferase reporter, 20 h; also: nearly all actives have a fitted effect of over 60% in size
# Target sequence (P51450 whole entry, looked up, the tested form may be a part): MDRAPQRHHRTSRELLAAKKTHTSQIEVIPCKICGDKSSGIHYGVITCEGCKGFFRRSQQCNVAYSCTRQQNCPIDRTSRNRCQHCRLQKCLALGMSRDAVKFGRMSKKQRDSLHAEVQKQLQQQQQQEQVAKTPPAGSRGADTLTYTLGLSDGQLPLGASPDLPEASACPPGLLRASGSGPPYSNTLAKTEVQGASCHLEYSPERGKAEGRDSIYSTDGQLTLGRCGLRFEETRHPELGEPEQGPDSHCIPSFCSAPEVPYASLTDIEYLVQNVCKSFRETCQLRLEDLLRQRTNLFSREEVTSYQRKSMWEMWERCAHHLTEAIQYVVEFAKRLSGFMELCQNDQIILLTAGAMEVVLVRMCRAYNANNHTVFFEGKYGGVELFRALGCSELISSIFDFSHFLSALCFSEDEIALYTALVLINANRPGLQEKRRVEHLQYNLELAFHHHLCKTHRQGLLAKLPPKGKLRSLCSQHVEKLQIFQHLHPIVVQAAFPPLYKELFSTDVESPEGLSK
#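 Stable Schneider cell line, Gal4 DNA-binding domain fused to ROR gamma, UAS-luciferase. Cmpd 1 hr RT → CuSO4 700 uM final → 20 hr RT → luciferase reagent 10 min → luminescence.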
# Tau ThT inhib – inhibitors of human tau fibril formation, thioflavin T binding | AID 1460 | actives 2.1% (n = 270,000) | recombinant tau K18 P301L, heparin-induced fibrillization, ThT fluorescence | Potency, µM (series often up to 57.4 µM), without a hit: at the highest dose activity, negative = inhibition, actives largely listed as inhibitors; also: nearly all actives have a fitted effect of over 55% in size
#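 Fibril formation assay: tau K18 P301L at 15 uM with trace Alexa 594 label, heparin inducer 20 uM, pH 7 sodium acetate buffer, 37 C for 6 hr; endpoint ThT signal.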
# Starred values were filed as active, the others as inactive; ? = inconclusive; . = no result given; [ ] = dose if it differs, or a comment. Calls follow the shape of the dose curve; as a rule, active = well fitted curve in the direction sought with a large enough effect; inconclusive = small, poorly fitted or top-dose-only effect, or another doubt; inactive = no such curve, though single readings can be large; an effect the other way counts as inactive or inconclusive. % is scaled to controls: 0 for no effect and ±100 for the full control effect; potency is read from the fitted curve at half-maximal effect.
SMILES,Tau fibril FP,Gal4-VP16 FLuc,Tau fluor counter,RORgamma inh,Tau ThT inhib
CCOc1cc([N+](=O)[O-])c2nc(N)sc2c1,3.4%,18.9%,-20.7%,-22.4%,20µM*
COC(=O)c1sc(NC(=S)NC(=O)c2ccccc2F)nc1C,-6.0%,-22.2%,-21.6%,20.6%,?
O=C(NCCc1ccc(Cl)cc1)c1ccc2c(c1)N(Cc1cccc(Cl)c1)C(=O)c1ccccc1S2(=O)=O,?,.,-13.2%,.,2.2%
C[N+](C)(CCOc1ccccc1)Cc1ccccc1 (tested in a mixture with another compound),.,2.5%,.,5.0%,.
COc1ccc(Cl)cc1NC(=S)Nc1cccc(C)c1,-10.8%,?,-17.1%,11.2µM*,-8.5%
COc1ccc(NC(=O)C2CC(=O)N/C(=N/N=C/c3ccccc3)S2)cc1 (configuration not stated),?,4.9%,-0.8%,-1.5%,9.5%
Cc1ccc(C)c(S(=O)(=O)N/N=C2/CCCc3ccccc32)c1,-7.4%,12.6%,-18.4%,5.3%,-6.8%
O=C(O)CC(C(=O)O)N1C(=O)/C(=C/c2ccc(-c3nc4ccccc4s3)o2)SC1=S (configuration not stated),?,-3.8%,-25.6%,1.8%,7.94µM*
COc1ccc(N=C2NC(=O)S/C2=C\c2ccc(N(C)C)cc2)cc1,?,-11.1%,?,0.4%,1.12µM*
Cc1ccc(NC(=S)/N=C(\N)Nc2nc(C)c3cc(C)ccc3n2)c(C)c1,-0.7%,7.08µM*,-10.3%,7.94µM*,?
O=[N+]([O-])c1ccc2c(c1)nc(CO)n2Cc1ccccc1,.,2.4%,.,4.1%,.
COCCNC(=S)N/N=C/c1ccc([N+](=O)[O-])cc1,-2.4%,?,-16.2%,?,?
CC(C)COCc1ccc(O)c2ncccc12,-3.4%,1µM*,-16.6%,0.708µM*,?
CCCC(=O)Nc1ccc2nc(SCc3ccc(C)cc3)sc2c1,-13.1%,.,-26.7%,.,-11.6%
CCc1ccc(/C=N/n2c(C3CCCCC3)n[nH]c2=S)cc1,.,8.91µM*,.,3.55µM*,.
COc1cc(C(=O)NC(=S)Nc2ccc(N3CCCC3)cc2)cc(OC)c1OC,-0.2%,4.47µM*,?,7.94µM*,?
CCOC(=O)N1CCN(c2ccc([N+](=O)[O-])cc2)CC1,3.9%,-8.9%,-5.2%,30.8%,3.98µM*
N#Cc1c(NC(=O)c2ccc(Br)o2)n(-c2ccccc2)c2nc3ccccc3nc12,-14.5%,-2.2%,-25.8%,-6.2%,25.1µM*
S=C(c1ccc(-c2cccc(Cl)c2)o1)N1CCCCC1,-6.5%,?,-23.7%,?,?
CCCOc1ccc(CNC(=S)Nc2ccccc2)cc1Cl,.,7.08µM*,.,5.01µM*,.
CC1=C(C(=O)OCc2ccccc2)C(c2cccc(F)c2)NC(=O)N1 (configuration not stated),.,2.3%,.,21.1%[1.91 µM],.
Cc1ccc(Cl)cc1N(CC(=O)NC(C)c1ccccc1)S(C)(=O)=O (configuration not stated),.,-9.0%,.,-38.6%,.
O=[N+]([O-])c1ccc(/C=N/n2c(-c3ccccc3)n[nH]c2=S)cc1,.,10µM*,.,1.26µM*,.
O=C(Nc1ccncc1)c1cc(F)cc(F)c1,6.5%,25.1µM*,1.0%,?,-3.1%
S=c1[nH]nc(C2CCCCC2)n1/N=C/c1ccc(Cl)cc1,.,7.94µM*,.,0.355µM*,.
SMILES,Tau fibril FP,Gal4-VP16 FLuc,Tau fluor counter,RORgamma inh,Tau ThT inhib
Cc1cccnc1Nc1nc(-c2ccc(O)cc2O)cs1,8.8%,?,-1.4%,6.31µM*,0.4%
CCN(CC)CCCNC(=O)c1ccc2c(c1)N(Cc1c(F)cccc1Cl)C(=O)c1ccccc1S2,-4.5%,.,-25.6%,.,-14.7%
Cc1cc(C)cc(NC(=S)N(CCN2CCCCC2)Cc2ccco2)c1,-1.4%,0.3%[10 µM],-11.3%,10µM*,1.1%
CCOC(=S)NC(=O)c1sc2ccccc2c1Cl,5.1%,5.62µM*,-8.7%,1.26µM*,?
O=C(CCC1CCCN(C(=O)CCCc2ccccc2)C1)N1CCN(c2ccccn2)CC1 (configuration not stated),-1.6%,-13.6%,0.2%,39.4%,-9.1%
C=C(C)C1Cc2c(C)nn(-c3cccc4ccccc34)c2C1 (configuration not stated),-15.9%,?,-29.5%,14.1µM*,?
O=C(CN1C(=O)CCc2cc(S(=O)(=O)N3CCOCC3)ccc21)Nc1cccc(Cl)c1,-5.1%,.,-17.4%,.,-1.2%
Cc1nc2ccccc2n1Cc1ccccc1Br,.,12.6µM*,.,?,.
Cc1cccc(NS(=O)(=O)c2ccc3c(c2)n(C)c(=O)n3C)c1C,2.5%,.,6.8%,.,8.9%
CCCNC(=O)NC1CCCCCCC1,-6.6%,-15.3%,1.6%,25.2%,4.4%
Cc1nc2ccccn2c1C(=O)N/N=C/c1cc(C)n(-c2ccc(Cl)cc2)c1C,-2.3%,12.6µM*,-12.3%,20µM*,?
CCS(=O)(=O)N1Cc2ccccc2CC1C(=O)Nc1nc(C)cs1 (configuration not stated),1.1%,-7.0%,-3.1%,-23.0%,-5.3%
Cc1cc(C)cc(OCCCn2c(-c3ccc(Cl)cc3)nc3ccccc3c2=O)c1,-5.0%,.,-15.7%,.,-14.6%
CC(C)(C)NC(=O)CN(C(=O)CCC(=O)Nc1nccs1)c1cccc(C(F)(F)F)c1,.,-4.6%,.,21.9%,.
COc1ccc(-n2c(-c3ccc(Br)cc3)c[n+]3c2CCCCC3)cc1,6.0%,?,8.0%,?,4.1%
O=C(CSc1cn(CCNC(=O)c2cccc(C(F)(F)F)c2)c2ccccc12)Nc1ccc2c(c1)OCCO2,?,.,?,.,-11.3%
CC(C)OCCCn1c(SCc2ccccc2C#N)nc2c(sc3ccccc32)c1=O,0.3%,.,-7.5%,.,-2.7%
CC(=O)N1C(=O)/C(=C2\SC(=S)N(c3c(C)n(C)n(-c4ccccc4)c3=O)C2=O)c2ccccc21,-15.2%,-10.5%,-16.2%,-31.2%,?
Cc1ccc(NC(=S)N/N=C/c2ccc(Cl)c([N+](=O)[O-])c2)cc1,-7.2%,?,-29.6%,17.8µM*,-26.1%
COc1ccc(CCNC(=S)Nc2cccc3ccccc23)cc1,13.9%,11.2µM*,-22.5%,5.01µM*,-4.4%
CC(=O)c1ccc(NC(=O)CSc2nnc3ccc(-c4ccc(F)cc4)nn23)cc1,-4.8%,.,2.6%,.,-0.6%
CNC(=O)C(=O)N/N=C/c1ccc(Br)cc1,-9.1%,13.7%[10 µM],1.2%,1.5%,2.4%
Cc1ccc(C(C)(C)C)c(SCC(=O)Nc2nnc(C)s2)c1,.,-17.3%,.,7.08µM*,.
O=C(NCc1ccccc1)c1ccc(S(=O)(=O)N2CCCc3ccccc32)cc1,-6.7%,-6.3%,?,?,-13.0%
Cc1ccc(-c2noc(C3CCCN(C(=O)c4ccc(F)cc4F)C3)n2)cc1 (configuration not stated),9.4%,?,-9.9%,?,-9.9%
